Data: PubChem BioAssay (EPA / NIEHS)
Calls of active or inactive are those of the source. How the source made its calls: active means hit-call score of the fitted dose curve at least 0.9, where 1 is the maximum; inactive means score below 0.9.

Assay: ATG_PBREM_CIS: Attagene CIS-FACTORIAL HepG2 Assay for human Phenobarbital-responsive Enhancer Module (PBREM) (AID 2282955)
Conditions: HepG2 PBREM cis-reporter, Attagene multiplexed transcription; actives raise or lower the signal
Description: ATG_CIS is a cell-based, multiplexed-readout assay that uses HepG2, a human liver cell line, with measurements taken at 24 hours after chemical dosing in a 24-well plate.ATG_PBREM_CIS is one of 52 assay component(s) measured or calculated from the ATG_CIS assay. It is designed to make measurements of mRNA induction, a form of inducible reporter, as detected with fluorescence intensity signals by Reverse transcription polymerase chain reaction (RT-PCR) and Capillary electrophoresis technology.Data from the assay component ATG_PBREM_CIS was analyzed into 1 assay endpoint. This assay endpoint, ATG_PBREM_CIS, was analyzed with bidirectional fitting relative to DMSO as the negative control and baseline of activity. Using a type of inducible reporter, measures of mRNA for gain or loss-of-signal activity can be used to understand the reporter gene at the transcription factor-level as they relate to the gene NR1I3. Furthermore, this assay endpoint can be referred to as a primary readout, because this assay has produced multiple assay endpoints where this one serves a reporter gene function. To generalize the intended target to other relatable targets, this assay endpoint is annotated to the nuclear receptor intended target family, where the subfamily is non-steroidal.
Human liver HepG2 cells are transiently transfected with multiple reporter transcription units (MRTUs) in 6-well plates using FuGene 6 reagent (Roche; 3 ml FuGene/1 mg DNA). The MRTU constructs are regulated by a cis-regulating element (promoter). […] A major difference between the CIS and TRANS system is that in CIS activities of endogenous TFs are measured, whereas the TRANS assay evaluates changes in activities of exogenous, chimeric NR-Gal4 proteins. […] At the end of 24 hour incubation, total RNA was isolated using TriZol reagent (Invitrogen). The isolated RNA is then reverse-transcribed using oligo(dT) primer and Mo-MLV reverse transcriptase (Invitrogen) with DNAse I (Ambion) treatment for 30 min. The one-tenth of the produced cDNA was amplified by PCR using Taq DNA polymerase (Invitrogen) and two reporter sequence-specific primers. The PCR products were fluorescently labeled by primer extension with 6-arboxyfluorescein (6-FAM) 5'-labeled reporter sequence-specific primer (2 min at 95 C, 20 s at 68 C and 10 min at 72 C) and these products were digested with 5U of HpaI (New England Biolabs) for 2h at 37 C. The fragments were purified using Qiaquick PCR columns (Qiagen), analyzed on an ABI 3130xL genetic analyzer (Applied Biosystems) with peak positions identified by using a set of X-rhodamine (ROX)-labeled MapMarker1000 molecular weight standards (BioVentures). The raw capillary electrophoresis data was processed using Attagraph software (Attagene).

Q: For `CCCCCCCCO`, which outcome is on record?
A: The outcome was “inactive”.

Q: With `On1ccccc1=S` as the compound, how does the outcome read?
A: The outcome was “inactive”.

Q: For `CC1(C)C(=O)N(Br)C(=O)N1Br`, which outcome is on record?
A: The outcome was “inactive”.

Q: For `CCCN(C1CCN(C(=O)C2CCNCC2)CC1)[C@@H]1CCc2ccc(OC)cc2C1`, which AC50 is on record?
A: Its AC50 is 157 µM (active).

Q: Which outcome does the source give for `O=C(O)CCN(C1(C(=O)NO)CCCC1)S(=O)(=O)c1ccc(Oc2ccc(F)cc2)cc1` here?
A: The outcome was “inactive”.

Q: Which outcome does the source give for `CC(=O)OCCC(C)C` here?
A: Its outcome is “inactive”.

Q: With `COc1cccc(-c2ccc(/C=C\CN3CCCCCC3)cc2Cl)c1` as the compound, how does the outcome read?
A: Its outcome is “inactive”.

Q: Which outcome does the source give for `O=C(O)CC(O)C(=O)O` (stereo not given) here?
A: Its outcome is “inactive”.

Q: For `Cc1ccc(S(=O)(=O)O)cc1C`, which outcome is on record?
A: Its outcome is “inactive”.

Q: With `CCCCCCCCCCCCc1ccccc1` as the compound, how does the outcome read?
A: Its outcome is “inactive”.

Q: For `O=c1[nH]c2ccc(S(=O)CCN3CCC(Cc4ccc(F)cc4)CC3)cc2o1` (stereo not given), which outcome is on record?
A: Its outcome is “inactive”.

Q: For `CCOCCOCCOCCO`, which outcome is on record?
A: Its outcome is “inactive”.

Q: Which outcome does the source give for `CCOC(=O)CC(CC(=O)OCC)(OC(C)=O)C(=O)OCC` here?
A: Its outcome is “inactive”.

Q: For `CN(C)c1ccc(N=NS(=O)(=O)O)cc1`, which outcome is on record?
A: Its outcome is “inactive”.

Q: Which outcome does the source give for `CC[C@H](C)C(=O)O[C@H]1C[C@@H](C)C=C2C=C[C@H](C)[C@H](CC[C@@H]3C[C@@H](O)CC(=O)O3)[C@H]21` here?
A: Its outcome is “inactive”.

Q: For `Cn1c(=O)c2c(ncn2C)n(C)c1=O`, which outcome is on record?
A: The outcome was “inactive”.

Q: Which outcome does the source give for `O=C1CCCCCN1` here?
A: The outcome was “inactive”.

Q: Which outcome does the source give for `Cn1cnc([N+](=O)[O-])c1Sc1ncnc2nc[nH]c12` here?
A: The outcome was “inactive”.

Q: For `Fc1ccccc1[C@@H](F)COC1CCC(Nc2ncnc3[nH]ncc23)CC1` (stereo not given in full), which AC50 is on record?
A: The AC50 was 26.2 µM (active).

Q: With `C[C@](N)(Cc1ccc(O)c(O)c1)C(=O)O` as the compound, how does the outcome read?
A: Its outcome is “inactive”.

Q: With `COC(=O)c1c(Cl)c(Cl)c(C(=O)OC)c(Cl)c1Cl` as the compound, how does the outcome read?
A: Its outcome is “inactive”.

Q: For `COc1ccc2sc(C(=O)Nc3nnn[nH]3)c(OC(C)C)c2c1`, which outcome is on record?
A: The outcome was “inactive”.

Q: For `O=C(OC[C@H]1O[C@@H](OC(=O)c2cc(O)c(O)c(OC(=O)c3cc(O)c(O)c(O)c3)c2)[C@H](OC(=O)c2cc(O)c(O)c(OC(=O)c3cc(O)c(O)c(O)c3)c2)[C@@H](OC(=O)c2cc(O)c(O)c(OC(=O)c3cc(O)c(O)c(O)c3)c2)[C@@H]1OC(=O)c1cc(O)c(O)c(OC(=O)c2cc(O)c(O)c(O)c2)c1)c1cc(O)c(O)c(OC(=O)c2cc(O)c(O)c(O)c2)c1`, which outcome is on record?
A: Its outcome is “inactive”.

Q: Which outcome does the source give for `Cc1c(-c2cccnc2)c2ccccc2n1CCCCC(=O)O` here?
A: Its outcome is “inactive”.

Q: With `CC(C)CC(C)(O)C#CC(C)(O)CC(C)C` (stereo not given) as the compound, how does the outcome read?
A: The outcome was “inactive”.

Q: For `C1=CCCC=CCCC=CCC1`, which outcome is on record?
A: Its outcome is “inactive”.

Q: With `CCCC(=O)OCC` as the compound, how does the outcome read?
A: The outcome was “inactive”.

Q: Which outcome does the source give for `Clc1nc(Cl)c(Cl)c(Cl)c1Cl` here?
A: Its outcome is “inactive”.

Q: Which outcome does the source give for `CCN(C(=O)c1cc(C)cc(OC[C@H](C)Nc2ccncc2)c1)C(C)C` here?
A: The outcome was “inactive”.

Q: Which outcome does the source give for `Cn1c(=O)cc(Oc2ccc(F)cc2F)c2cnc(NCC(C)(C)O)nc21` here?
A: The outcome was “inactive”.

Q: For `Nc1ccc(Nc2ccccc2)cc1`, which outcome is on record?
A: Its outcome is “inactive”.

Q: For `CC/C(=C\C(=N/O)C(N)=O)C(C)[N+](=O)[O-]` (stereo not given), which outcome is on record?
A: Its outcome is “inactive”.

Q: For `CCOC(=O)c1ccc(C2CCC(NC[C@H](O)COc3ccc(O)c(NS(C)(=O)=O)c3)CC2)cc1` (stereo not given in full), which AC50 is on record?
A: Its AC50 is 53.4 µM (active).

Q: Which outcome does the source give for `O=C1CCC(N2C(=O)c3ccccc3C2=O)C(=O)N1` (stereo not given) here?
A: Its outcome is “inactive”.

Q: Which outcome does the source give for `CCC(C)(C)C(=O)O[C@H]1C[C@@H](C)C=C2C=C[C@H](C)[C@H](CC[C@@H]3C[C@@H](O)CC(=O)O3)[C@H]21` here?
A: Its outcome is “inactive”.

Q: For `CC(C)(O)c1coc(S(=O)(=O)NC(=O)Nc2c3c(cc4c2CCC4)CCC3)c1`, which outcome is on record?
A: The outcome was “inactive”.

Q: For `Cc1ccc(N)cc1O`, which outcome is on record?
A: The outcome was “inactive”.

Q: Which outcome does the source give for `C1N2CN3CN1CN(C2)C3` here?
A: The outcome was “inactive”.

Q: For `Cc1[nH]cnc1C[C@H]1CCc2c(C)c3ccccc3n2C1=O`, which AC50 is on record?
A: The AC50 was 15.8 µM (active).

Q: For `Cc1ccc(C)c(O)c1`, which outcome is on record?
A: The outcome was “inactive”.
